{"source": "the supplement of paper PMC11001985", "data": [{"compound": "C#CCNC(=O)CCSSCCC(=O)NCCc1ccc(C=O)c(C=O)c1", "experiment": "lysine labeling ratio R10:1 (500 µM / 50 µM probe), SILAC-ABPP in living cells; higher = lower intrinsic lysine reactivity toward the probe, active = 2 or less", "settings": "HeLa; probe concentrations 500 vs 50 µM", "outline": "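In PBS at room temperature, living HeLa cells grown with SILAC light or heavy labels were treated with 50 µM or 500 µM of an alkyne-tagged, disulfide-linked lysine probe, with label swaps in both directions. Analysis was by LC-MS/MS on a TIMS-TOF Pro after click to biotin-azide, neutravidin capture and DTT release. For each lysine, R is the median across forward and reverse replicates of the filtered median high-probe/low-probe MS1 peptide ratio, capped at 20.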", "values": [{"target": "UniProt P05787 (lysine site: K207)", "lysine labeling ratio R10:1": "3.47 (inactive)"}, {"target": "RPS19 (lysine site: K77) (UniProt P39019)", "lysine labeling ratio R10:1": "2.89 (inactive)"}, {"target": "ITGAV (lysine site: K533) (UniProt P06756)", "lysine labeling ratio R10:1": "1.58 (active)"}, {"target": "CXADR (lysine site: K88) (UniProt P78310)", "lysine labeling ratio R10:1": "1.11 (active)"}, {"target": "FADS2 (lysine site: K108) (UniProt O95864)", "lysine labeling ratio R10:1": "1.75 (active)"}, {"target": "MYH9 (lysine site: K1648) (UniProt P35579)", "sequence (P35579 whole entry)": "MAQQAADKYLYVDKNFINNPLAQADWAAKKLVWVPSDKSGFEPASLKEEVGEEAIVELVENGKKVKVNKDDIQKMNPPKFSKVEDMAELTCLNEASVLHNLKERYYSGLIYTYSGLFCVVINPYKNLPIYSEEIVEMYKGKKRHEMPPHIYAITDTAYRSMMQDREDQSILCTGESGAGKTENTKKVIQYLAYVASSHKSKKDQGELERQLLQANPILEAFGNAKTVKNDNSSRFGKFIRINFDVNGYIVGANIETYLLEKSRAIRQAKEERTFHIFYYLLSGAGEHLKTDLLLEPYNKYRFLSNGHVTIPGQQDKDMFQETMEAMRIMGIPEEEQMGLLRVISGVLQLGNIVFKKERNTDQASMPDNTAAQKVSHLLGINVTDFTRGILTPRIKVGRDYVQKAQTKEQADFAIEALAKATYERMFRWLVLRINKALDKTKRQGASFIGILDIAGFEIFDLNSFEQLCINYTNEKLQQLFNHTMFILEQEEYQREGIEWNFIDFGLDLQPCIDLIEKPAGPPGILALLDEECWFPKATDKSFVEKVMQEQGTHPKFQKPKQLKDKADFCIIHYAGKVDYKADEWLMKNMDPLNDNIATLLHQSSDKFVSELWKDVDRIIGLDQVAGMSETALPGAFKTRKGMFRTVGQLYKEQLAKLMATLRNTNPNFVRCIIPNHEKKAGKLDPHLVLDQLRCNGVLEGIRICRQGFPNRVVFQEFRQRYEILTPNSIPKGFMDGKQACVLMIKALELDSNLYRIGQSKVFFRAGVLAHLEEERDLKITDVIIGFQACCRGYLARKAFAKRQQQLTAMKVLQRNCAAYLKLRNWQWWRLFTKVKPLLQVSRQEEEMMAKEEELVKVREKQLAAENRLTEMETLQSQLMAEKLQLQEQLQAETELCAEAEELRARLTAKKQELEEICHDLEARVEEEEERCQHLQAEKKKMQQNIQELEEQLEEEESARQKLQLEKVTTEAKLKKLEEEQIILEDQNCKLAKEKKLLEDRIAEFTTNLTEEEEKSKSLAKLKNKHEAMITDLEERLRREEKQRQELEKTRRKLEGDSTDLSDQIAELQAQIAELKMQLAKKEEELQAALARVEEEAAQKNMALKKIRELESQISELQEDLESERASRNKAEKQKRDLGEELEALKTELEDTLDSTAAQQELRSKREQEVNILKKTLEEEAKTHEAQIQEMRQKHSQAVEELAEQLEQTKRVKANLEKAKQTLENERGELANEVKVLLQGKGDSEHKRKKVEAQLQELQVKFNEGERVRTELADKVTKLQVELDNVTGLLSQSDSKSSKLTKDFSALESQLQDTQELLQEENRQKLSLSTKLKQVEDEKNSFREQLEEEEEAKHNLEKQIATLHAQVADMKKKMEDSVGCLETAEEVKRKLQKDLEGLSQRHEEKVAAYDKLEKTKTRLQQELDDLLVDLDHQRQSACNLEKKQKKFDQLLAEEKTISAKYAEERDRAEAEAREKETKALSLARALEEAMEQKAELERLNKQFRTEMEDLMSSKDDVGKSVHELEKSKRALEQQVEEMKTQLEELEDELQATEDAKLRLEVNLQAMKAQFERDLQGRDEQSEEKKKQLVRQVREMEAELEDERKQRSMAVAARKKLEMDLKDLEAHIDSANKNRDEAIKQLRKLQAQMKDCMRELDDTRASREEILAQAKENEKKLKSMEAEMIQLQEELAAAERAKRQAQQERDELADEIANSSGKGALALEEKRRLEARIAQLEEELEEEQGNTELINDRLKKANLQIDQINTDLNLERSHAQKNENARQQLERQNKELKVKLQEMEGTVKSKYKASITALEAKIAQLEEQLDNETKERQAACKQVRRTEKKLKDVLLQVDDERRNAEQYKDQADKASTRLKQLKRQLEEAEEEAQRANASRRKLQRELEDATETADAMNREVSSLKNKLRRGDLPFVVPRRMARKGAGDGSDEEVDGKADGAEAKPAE", "lysine labeling ratio R10:1": "1.22 (active)"}, {"target": "UniProt Q9UHN6 (lysine site: K887)", "lysine labeling ratio R10:1": "1.21 (active)"}, {"target": "UniProt Q16181 (lysine site: K373)", "lysine labeling ratio R10:1": "2.37 (inactive)"}, {"target": "CKAP4 (lysine site: K301) (UniProt Q07065)", "lysine labeling ratio R10:1": "2.85 (inactive)"}, {"target": "S100A4 (lysine site: K35) (UniProt P26447)", "sequence (P26447 whole entry, looked up)": "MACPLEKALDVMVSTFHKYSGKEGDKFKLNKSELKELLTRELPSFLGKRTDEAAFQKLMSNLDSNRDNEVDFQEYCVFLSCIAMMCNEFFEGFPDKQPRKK", "lysine labeling ratio R10:1": "6.43 (inactive)"}, {"target": "FLNB (lysine site: K1584) (UniProt O75369)", "lysine labeling ratio R10:1": "3.06 (inactive)"}, {"target": "SH3BP4 (lysine site: K679) (UniProt Q9P0V3)", "lysine labeling ratio R10:1": "3.02 (inactive)"}, {"target": "UniProt P62829 (lysine site: K13)", "lysine labeling ratio R10:1": "5.2 (inactive)"}, {"target": "LRPAP1 (lysine site: K323) (UniProt P30533)", "lysine labeling ratio R10:1": "2.24 (inactive)"}, {"target": "SLC3A2 (lysine site: K300) (UniProt P08195)", "lysine labeling ratio R10:1": "6.33 (inactive)"}, {"target": "RAB11B (lysine site: K179) (UniProt Q15907)", "lysine labeling ratio R10:1": "3.25 (inactive)"}, {"target": "CSF2RA (lysine site: K108) (UniProt P15509)", "lysine labeling ratio R10:1": "0.663 (active)"}, {"target": "EZR (lysine site: K438) (UniProt P15311)", "lysine labeling ratio R10:1": "3.51 (inactive)"}, {"target": "ITGA6 (lysine site: K946) (UniProt P23229)", "sequence (P23229 whole entry)": "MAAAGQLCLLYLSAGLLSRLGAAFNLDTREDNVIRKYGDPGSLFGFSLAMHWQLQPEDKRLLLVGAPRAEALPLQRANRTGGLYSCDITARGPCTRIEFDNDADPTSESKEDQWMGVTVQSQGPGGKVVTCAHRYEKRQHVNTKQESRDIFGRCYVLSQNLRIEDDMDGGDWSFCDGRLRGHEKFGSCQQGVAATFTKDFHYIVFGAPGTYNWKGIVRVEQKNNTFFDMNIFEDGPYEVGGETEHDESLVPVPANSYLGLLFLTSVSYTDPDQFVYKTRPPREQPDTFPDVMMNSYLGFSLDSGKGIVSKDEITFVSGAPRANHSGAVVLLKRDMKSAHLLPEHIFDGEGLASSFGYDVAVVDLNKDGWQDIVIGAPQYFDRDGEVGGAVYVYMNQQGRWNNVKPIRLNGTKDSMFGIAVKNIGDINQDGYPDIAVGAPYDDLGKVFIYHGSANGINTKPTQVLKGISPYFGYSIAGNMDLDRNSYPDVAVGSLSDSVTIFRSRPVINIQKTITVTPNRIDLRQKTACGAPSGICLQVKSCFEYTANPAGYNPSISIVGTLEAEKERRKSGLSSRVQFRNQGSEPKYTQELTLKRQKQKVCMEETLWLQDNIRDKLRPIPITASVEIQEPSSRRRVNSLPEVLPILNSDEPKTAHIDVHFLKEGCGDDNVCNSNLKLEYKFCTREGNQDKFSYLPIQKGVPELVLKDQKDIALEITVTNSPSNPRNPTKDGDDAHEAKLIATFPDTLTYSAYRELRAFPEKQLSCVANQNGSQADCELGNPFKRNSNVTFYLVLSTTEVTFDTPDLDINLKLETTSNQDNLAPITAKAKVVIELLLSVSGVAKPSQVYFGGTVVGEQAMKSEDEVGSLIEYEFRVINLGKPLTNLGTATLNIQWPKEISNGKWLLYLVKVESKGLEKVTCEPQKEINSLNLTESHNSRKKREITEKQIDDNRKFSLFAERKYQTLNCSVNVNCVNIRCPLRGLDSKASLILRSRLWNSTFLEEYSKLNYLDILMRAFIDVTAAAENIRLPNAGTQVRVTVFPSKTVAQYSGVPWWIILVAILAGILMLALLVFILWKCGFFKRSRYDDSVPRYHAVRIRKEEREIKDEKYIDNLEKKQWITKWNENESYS", "lysine labeling ratio R10:1": "2.37 (inactive)"}, {"target": "PARK7 (lysine site: K148) (UniProt Q99497)", "lysine labeling ratio R10:1": "3.31 (inactive)"}, {"target": "S100A6 (lysine site: K47) (UniProt P06703)", "lysine labeling ratio R10:1": "6.34 (inactive)"}, {"target": "UniProt O95490 (lysine site: K494)", "lysine labeling ratio R10:1": "1.07 (active)"}, {"target": "UniProt Q32P28 (lysine site: K662)", "lysine labeling ratio R10:1": "5.32 (inactive)"}, {"target": "UniProt Q15149 (lysine site: K2129)", "lysine labeling ratio R10:1": "3.49 (inactive)"}, {"target": "NSUN2 (lysine site: K28) (UniProt Q08J23)", "lysine labeling ratio R10:1": "2.49 (inactive)"}, {"target": "MICA (lysine site: K94) (UniProt Q29983)", "lysine labeling ratio R10:1": "2.63 (inactive)"}, {"target": "UniProt Q13765 (lysine site: K82)", "lysine labeling ratio R10:1": "3.23 (inactive)"}, {"target": "CDCP1 (lysine site: K71) (UniProt Q9H5V8)", "lysine labeling ratio R10:1": "2.07 (inactive)"}, {"target": "CNP (lysine site: K197) (UniProt P09543)", "lysine labeling ratio R10:1": "2.88 (inactive)"}, {"target": "GPI (lysine site: K440) (UniProt P06744)", "lysine labeling ratio R10:1": "1.78 (active)"}, {"target": "UniProt P17612 (lysine site: K48)", "lysine labeling ratio R10:1": "1.56 (active)"}, {"target": "UniProt Q15149 (lysine site: K2846)", "lysine labeling ratio R10:1": "3.06 (inactive)"}, {"target": "FRAS1 (lysine site: K263) (UniProt Q86XX4)", "lysine labeling ratio R10:1": "1.46 (active)"}, {"target": "SLC39A6 (lysine site: K249) (UniProt Q13433)", "lysine labeling ratio R10:1": "3.94 (inactive)"}, {"target": "UniProt P16144 (lysine site: K219)", "lysine labeling ratio R10:1": "4.33 (inactive)"}, {"target": "PLXNA2 (lysine site: K820) (UniProt O75051)", "sequence (O75051 whole entry)": "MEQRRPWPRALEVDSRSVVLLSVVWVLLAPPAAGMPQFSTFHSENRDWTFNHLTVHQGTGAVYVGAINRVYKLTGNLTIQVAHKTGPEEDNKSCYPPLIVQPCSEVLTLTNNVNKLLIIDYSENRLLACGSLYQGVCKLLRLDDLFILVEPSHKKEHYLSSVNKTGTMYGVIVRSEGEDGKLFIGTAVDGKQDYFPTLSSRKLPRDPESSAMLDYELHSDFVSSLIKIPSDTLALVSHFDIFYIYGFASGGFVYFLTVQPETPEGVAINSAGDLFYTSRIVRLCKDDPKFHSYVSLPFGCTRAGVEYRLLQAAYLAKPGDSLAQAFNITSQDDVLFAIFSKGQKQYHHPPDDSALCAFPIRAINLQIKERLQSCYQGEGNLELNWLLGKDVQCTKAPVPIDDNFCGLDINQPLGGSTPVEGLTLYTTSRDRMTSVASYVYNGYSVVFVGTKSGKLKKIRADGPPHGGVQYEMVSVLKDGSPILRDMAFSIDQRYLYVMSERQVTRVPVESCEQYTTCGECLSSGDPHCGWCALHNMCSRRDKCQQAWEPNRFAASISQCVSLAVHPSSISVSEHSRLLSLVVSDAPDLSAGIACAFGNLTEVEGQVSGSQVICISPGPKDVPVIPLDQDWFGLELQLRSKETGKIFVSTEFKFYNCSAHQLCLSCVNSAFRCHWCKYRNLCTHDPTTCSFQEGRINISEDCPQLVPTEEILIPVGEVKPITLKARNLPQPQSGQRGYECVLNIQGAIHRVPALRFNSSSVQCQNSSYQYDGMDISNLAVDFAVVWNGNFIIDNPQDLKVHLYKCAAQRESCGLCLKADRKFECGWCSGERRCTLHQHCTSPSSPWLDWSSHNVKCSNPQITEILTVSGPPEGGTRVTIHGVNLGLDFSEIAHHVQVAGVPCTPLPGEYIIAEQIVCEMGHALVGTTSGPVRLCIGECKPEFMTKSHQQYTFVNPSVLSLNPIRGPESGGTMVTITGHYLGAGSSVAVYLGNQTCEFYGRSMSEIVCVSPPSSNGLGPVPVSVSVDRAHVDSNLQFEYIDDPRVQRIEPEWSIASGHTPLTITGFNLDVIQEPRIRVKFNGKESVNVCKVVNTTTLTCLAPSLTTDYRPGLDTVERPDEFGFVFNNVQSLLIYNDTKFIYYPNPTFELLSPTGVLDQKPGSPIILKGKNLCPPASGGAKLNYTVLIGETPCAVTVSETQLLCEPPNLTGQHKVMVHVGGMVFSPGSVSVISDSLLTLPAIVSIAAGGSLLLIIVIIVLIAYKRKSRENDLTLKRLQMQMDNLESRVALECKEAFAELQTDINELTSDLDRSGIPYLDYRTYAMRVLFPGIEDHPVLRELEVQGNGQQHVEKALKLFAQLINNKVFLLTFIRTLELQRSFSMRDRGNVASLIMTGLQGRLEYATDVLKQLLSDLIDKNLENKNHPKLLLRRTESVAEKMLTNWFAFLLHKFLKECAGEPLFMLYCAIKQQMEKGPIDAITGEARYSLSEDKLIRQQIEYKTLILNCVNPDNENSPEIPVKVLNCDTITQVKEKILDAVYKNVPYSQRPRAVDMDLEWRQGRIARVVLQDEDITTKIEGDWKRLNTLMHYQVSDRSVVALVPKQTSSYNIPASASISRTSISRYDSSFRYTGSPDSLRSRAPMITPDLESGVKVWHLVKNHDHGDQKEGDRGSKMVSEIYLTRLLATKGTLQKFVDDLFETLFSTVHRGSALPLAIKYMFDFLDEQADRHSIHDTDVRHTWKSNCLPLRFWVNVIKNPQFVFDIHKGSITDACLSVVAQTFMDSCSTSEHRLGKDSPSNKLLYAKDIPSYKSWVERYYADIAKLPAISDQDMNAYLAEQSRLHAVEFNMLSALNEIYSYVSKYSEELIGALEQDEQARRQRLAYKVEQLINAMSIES", "lysine labeling ratio R10:1": "5.38 (inactive)"}, {"target": "ITGA6 (lysine site: K615) (UniProt P23229)", "lysine labeling ratio R10:1": "6.91 (inactive)"}, {"target": "KTN1 (lysine site: K1240) (UniProt Q86UP2)", "lysine labeling ratio R10:1": "5.6 (inactive)"}, {"target": "MYH9 (lysine site: K856) (UniProt P35579)", "lysine labeling ratio R10:1": "2.68 (inactive)"}, {"target": "HSP90B1 (lysine site: K75) (UniProt P14625)", "lysine labeling ratio R10:1": "1.47 (active)"}]}]}
